# Calls of active or inactive are those of the source. Unless noted, no rule for the calls is given here.
# Legend:
# [1] = test system: Wnt5a (protein binding on small-molecule microarray); assay: Wnt5a binders on small-molecule microarray, primary screen, biophysical, 635/667 nm fluorescence (AID 1142); details: 635 nm fluorescence, higher = more signal;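 also: fluorescence read at 667 nm with signal to noise per printed feature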
# [2] = cell viability in Huh7 cells, primary screen, cytotoxicity control for HCV replication inhibitor project, CellTiter-Glo luminescence, basal, 48 h (AID 1143); details: Huh7 HCV replicon, higher = more signal, called active from +8 up or from −8 down;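 also: Huh7 hepatoma cells carrying a hepatitis C replication reporter with no stimulus; test concentration not given here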
# [3] = P. aeruginosa biofilm formation inhibitors, primary screen, PAO1 strain, BacTiter-Glo luminescence, LB-PBS (AID 1144); details: 12 h, higher = more signal
# [4] = CREB reporter modulators without forskolin, primary screen, cell-based, PC12, CRE-LacZ reporter, unstimulated (AID 1145); details: no forskolin, luminescence, 4.5 h, higher = more signal, called active from +8 up or from −8 down
# [5] = CREB reporter modulators under forskolin, primary screen, cell-based, PC12, CRE-LacZ reporter, forskolin-stimulated (AID 1146); details: luminescence, 4.5 h, higher = more signal, called active from +8 up or from −8 down;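 also: PC12 cells with 6xCRE LacZ reporter stimulated by forskolin 10 µM; beta-galactosidase reporter signal reflecting CREB driven transcription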
# [6] = molecular target: Streptavidin (Streptomyces avidinii) (UniProt P22629); assay: streptavidin binders on small-molecule microarray, primary screen, artefact control for SMM compound annotation, biophysical, 635/667 nm fluorescence (AID 1147); details: streptavidin binding, higher = more signal;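 also: signal reflects streptavidin binding to arrayed compounds as a control protein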
# Streptavidin (Streptomyces avidinii), sequence (P22629 whole entry, looked up): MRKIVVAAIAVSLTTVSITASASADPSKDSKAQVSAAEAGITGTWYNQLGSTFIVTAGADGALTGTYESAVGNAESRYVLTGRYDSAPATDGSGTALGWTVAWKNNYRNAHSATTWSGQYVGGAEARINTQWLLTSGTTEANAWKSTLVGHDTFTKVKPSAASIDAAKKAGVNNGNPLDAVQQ
# [7] = small-molecule binders of probe aInhba, primary screen, biochemical, small-molecule microarray, 635/667 nm fluorescence (AID 1148); details: higher = more signal;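 also: score merges 667nm spot fluorescence with signal-to-noise for antibody binding to printed compounds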
# Torsin-1A (Homo sapiens) [8] = molecular target: Torsin-1A (Homo sapiens) (UniProt O14656); assay: torsin A binders from cell lysate, primary screen, small-molecule microarray, wild-type, 635/667 nm (AID 1149); details: COS7 hTOR1A-WT lysate, 635 nm fluorescence, higher = more signal
# Torsin-1A (Homo sapiens), sequence (O14656 whole entry, looked up): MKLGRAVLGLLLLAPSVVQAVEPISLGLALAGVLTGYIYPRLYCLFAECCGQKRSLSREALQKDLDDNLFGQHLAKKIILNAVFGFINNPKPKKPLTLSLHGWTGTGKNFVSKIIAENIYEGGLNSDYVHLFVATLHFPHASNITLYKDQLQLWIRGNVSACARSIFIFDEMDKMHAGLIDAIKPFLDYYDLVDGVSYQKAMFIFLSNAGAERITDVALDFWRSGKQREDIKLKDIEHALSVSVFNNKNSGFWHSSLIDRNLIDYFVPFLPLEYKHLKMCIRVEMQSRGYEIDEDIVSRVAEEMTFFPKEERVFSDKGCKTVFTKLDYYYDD
# Torsin-1A (Homo sapiens) [9] = molecular target: Torsin-1A (Homo sapiens) (UniProt O14656); assay: small-molecule binders of mutant TOR1A in lysate, primary screen, cell lysate, small-molecule microarray, COS7 lysate, 635/667 nm fluorescence (AID 1150); details: COS7 hTOR1A mutant lysate, 635 nm fluorescence, higher = more signal;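 also: score pools 667 nm emission and signal to noise measuring lysate protein binding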
# [10] = test system: Sonic hedgehog protein (Shh); assay: small-molecule binders of Shh protein, primary screen, biochemical, small-molecule microarray, 635/667 nm fluorescence (AID 1151); details: small-molecule microarray binding, 635 nm fluorescence; higher = more signal;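 also: Shh protein binding to compounds spotted on small-molecule microarray slides; score combines spot fluorescence intensity with signal-to-noise across triplicate slides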
Structure (SMILES),composite z-score [1],z-score [2],z-score [3],z-score [4],z-score [5],composite z-score [6],composite z-score [7],composite z-score (Torsin-1A (Homo sapiens) [8]),composite z-score (Torsin-1A (Homo sapiens) [9]),composite z-score [10]
CC(C)(C)N1C(=O)[C@H]2[C@H]3[C@H](O)[C@H](O)CC(=O)[C@@H]3CC[C@H]2C1=O,-0.0326,-1.07 (inactive),-0.25 (inactive),-0.93 (inactive),-0.785 (inactive),0.179,-0.109,0.236,0.261,0.525
O=c1n(Cc2cc3c(cc2Cl)OCO3)c(=O)n2n1CC[C@@H]1C(=NOC[C@@H](O)COCc3ccco3)[C@H]3O[C@H]3[C@@H](O)[C@@H]12,0.127,0.376 (inactive),-1.11 (inactive),0.975 (inactive),0.819 (inactive),1.02,0.0084,0.365,0.156,0.344
O=C(NN=C1C[C@@H](O)[C@@H](O)[C@@H]2[C@@H]3C(=O)N(C[C@@H]4CCCO4)C(=O)[C@@H]3CC[C@@H]12)OCc1ccccc1,0.0252,-0.746 (inactive),0.556 (inactive),0.694 (inactive),0.13 (inactive),-0.34,-0.242,2.6,2.72,0.604
C=CC[C@@H]1C=C[C@H](ON=C(C)CCN2CCc3nc(-c4ccccc4)c(-c4ccccc4)cc3C2)[C@@H](CO)O1,0.0399,-0.648 (inactive),-0.117 (inactive),-0.0033 (inactive),-1.03 (inactive),0.313,-0.0719,0.593,0.415,1.12
C#CCCCON=C1C[C@@H](O)[C@@H](O)[C@@H]2[C@@H]3C(=O)N(CCC(=O)OCC)C(=O)[C@@H]3CC[C@H]12,0.104,-1.42 (inactive),1.11 (inactive),-0.295 (inactive),0.783 (inactive),0.873,-0.0736,0.0183,0.36,1.65
CC(C)=CCCC(C)=CCON=C1C[C@@H](O)[C@@H](O)[C@@H]2[C@@H]3C(=O)N(C(C)(C)C)C(=O)[C@@H]3CC[C@@H]12,-0.0529,-0.813 (inactive),-0.408 (inactive),1.6 (inactive),0.585 (inactive),-0.125,-0.293,0.244,0.764,0.711
CCCCC#C[C@@H]1C=C[C@H](Oc2ccc(C(=O)OC)cc2)[C@@H](COC(=O)OCC)O1,0.769,-4.3 (inactive),0.0612 (inactive),0.291 (inactive),1.13 (inactive),0.25,-0.128,0.346,0.358,1.12
CC(CCN1CCc2nc(-c3ccccc3)c(-c3ccccc3)cc2C1)=NOC[C@@H](O)COCc1ccco1,0.133,0.42 (inactive),-0.255 (inactive),-0.878 (inactive),-0.724 (inactive),0.526,-0.0589,1.15,1.25,1.31
CCOC(=O)NN=C1C[C@@H](O)[C@@H](O)[C@@H]2[C@@H]3C(=O)N(c4cccc(Oc5ccccc5)c4)C(=O)[C@@H]3CC[C@H]12,0.0643,-1.16 (inactive),-0.215 (inactive),0.523 (inactive),0.583 (inactive),0.948,-0.129,0.933,0.0519,0.206
COc1ccc(O[C@H]2C=C[C@@H](c3ccccc3)O[C@@H]2CON=C2[C@H]3CCn4c(=O)n(-c5ccccc5)c(=O)n4[C@H]3[C@H](O)[C@@H]3O[C@H]23)cc1,0.185,-1.53 (inactive),1.92 (inactive),0.834 (inactive),-0.016 (inactive),0.836,-0.2,0.0461,0.066,0.536
COc1ccc(COC(=O)NN=C2C[C@@H](O)[C@@H](O)[C@@H]3[C@@H]4C(=O)N(C5CCCCC5)C(=O)[C@@H]4CC[C@H]23)cc1,-0.244,-0.146 (inactive),0.345 (inactive),1.61 (inactive),-0.0264 (inactive),-0.332,-0.337,-0.0324,0.408,-1.61
CC[C@@H](c1ccccc1)n1c(=O)n2n(c1=O)[C@H]1[C@H](O)[C@@H]3O[C@@H]3C(=O)[C@H]1CC2,-0.0319,-3.57 (inactive),0.206 (inactive),-1.02 (inactive),2.92 (inactive),0.092,-0.0762,0.0045,-0.146,0.678
CCN1C(=O)[C@@H]2[C@H]3C(=CC[C@@H]2C1=O)C1(OCCCO1)[C@H]1O[C@H]1[C@H]3O,0.36,-8.11 (active),0.291 (inactive),0.196 (inactive),23.3 (active),1.13,0.0513,0.616,1.09,0.956
C=CC[C@@H]1C=C[C@H](ON=C(C)CCC(=O)OC[C@H]2O[C@H](c3ccccc3)C=C[C@@H]2Oc2ccc(OC)cc2)[C@@H](CO)O1,-0.278,-1.08 (inactive),-0.743 (inactive),-0.24 (inactive),-0.24 (inactive),-0.586,-0.128,-0.957,-0.587,-0.317
COc1cccc([C@H]2Oc3ccc(OC)cc3C(=NOC[C@@H](O)[C@H]3O[C@@H]4OC(C)(C)O[C@@H]4[C@H]3O)[C@@H]2O)c1,0.205,-2.83 (inactive),1.12 (inactive),2.02 (inactive),0.0487 (inactive),-0.311,-0.105,0.0929,0.339,0.303
CCOC(=O)[C@H](Cc1ccccc1)NC(=O)CCC1CC(OC(=O)NCc2ccc3c(c2)OCO3)CC2(CCCC(COC(=O)NCCc3ccccc3OC)O2)O1 (stereo not given in full),0.296,-0.415 (inactive),0.8 (inactive),17.2 (active),0.109 (inactive),1.19,-0.0937,0.479,0.252,0.995
C[C@@H](c1ccccc1)N1C(=O)[C@H]2[C@H]3[C@H](O)[C@H](O)CC(=O)[C@H]3CC[C@H]2C1=O,0.0027,-0.273 (inactive),0.257 (inactive),-0.113 (inactive),0.209 (inactive),0.182,-0.145,0.0683,0.452,0.374
CON=C[C@@H](C)[C@H](OCc1ccccc1)C(C)C,0.103,-1.83 (inactive),-1.54 (inactive),0.987 (inactive),-0.278 (inactive),-0.0087,-0.0963,0.537,-0.253,0.224
CO[C@@H]1COC(=O)CC=C[C@H](C)[C@H](OC)COC(=O)[C@H](C)NC(=O)CC=C[C@H]1C,-0.0631,-0.0558 (inactive),0.938 (inactive),0.159 (inactive),-0.463 (inactive),-0.369,-0.133,1.57,0.63,2.09
CO[C@@H]1COC(=O)[C@H](CCSC)NC(=O)CC=C[C@@H](C)COC(=O)[C@H](C)NC(=O)CC=C[C@H]1C,0.312,0.208 (inactive),0.0303 (inactive),1.97 (inactive),-0.306 (inactive),-0.793,-0.103,1.49,0.152,1.46
C[C@@H](ON=C1[C@H]2CCn3c(=O)n(-c4ccccc4)c(=O)n3[C@H]2[C@H](O)[C@@H]2O[C@H]12)c1cn([C@@H]2COC[C@H]2O)nn1,0.134,0.981 (inactive),0.58 (inactive),0.085 (inactive),0.258 (inactive),0.189,0.0028,0.436,0.63,0.438
CC(=O)Nc1ccc([C@@H]2N[C@H](C(=O)O)CC[C@H]2C)cc1,0.101,0.138 (inactive),-1.51 (inactive),-0.884 (inactive),-1.21 (inactive),-0.0013,-0.101,0.746,0.371,0.2
COC(=O)[C@@H]1CC[C@@H](C)[C@H](c2ccc(Br)cc2)N1,-0.0771,-1.09 (inactive),0.328 (inactive),-0.258 (inactive),-1.02 (inactive),-0.165,-0.249,0.303,0.145,-0.139
CO[C@H]1COC(=O)[C@@H](Cc2ccccc2)NC(=O)[C@@H](C)COC(=O)CCC[C@@H]1C,0.0124,-0.382 (inactive),-0.0381 (inactive),-1.21 (inactive),-0.596 (inactive),-0.343,-0.285,0.656,0.187,0.787
CC(C)[C@@H](OCc1ccccc1)[C@H](C)C=NOC[C@@H](O)COCc1ccco1,-0.304,-0.33 (inactive),0.117 (inactive),1.99 (inactive),0.109 (inactive),-2.14,-0.32,-0.712,-0.491,-1.11
COC(=O)CC=C[C@@H](C)[C@@H](C=NO[C@H](C)c1cn([C@H](CO)Cc2ccccc2)nn1)NS(=O)(=O)c1ccc(C)cc1,-0.0374,-1.29 (inactive),0.92 (inactive),1.98 (inactive),0.767 (inactive),0.912,-0.0531,0.708,1.8,0.285
CC(C)CCN1CCc2nc(COc3ccccc3)c3c(c2C1)CO[C@@H](C)C3,0.0335,-0.265 (inactive),-0.372 (inactive),3.36 (inactive),-1.3 (inactive),0.414,0.0649,0.335,0.434,-0.284
CCC(=O)[C@@]1(O)C(=O)N2C(=C3C(=O)OCC[C@@H]31)N(Cc1ccccc1)C(C)=C(C(=O)OC)[C@H]2c1ccccc1,-0.308,0.321 (inactive),-1.51 (inactive),0.513 (inactive),-0.205 (inactive),0.565,0.0633,0.578,0.224,0.438
CC(CCN1CCCCc2nc(C)c(C)cc21)=NO[C@@H](C)c1cn([C@H](CO)Cc2ccccc2)nn1,-0.0648,-0.831 (inactive),0.48 (inactive),1.62 (inactive),-0.0513 (inactive),0.336,-0.016,0.803,0.728,1.02

# — PubChem BioAssay
